Rab9 prom act = Rab9 promoter activation; Huh7 Rab9 promoter-luciferase reporter, luminescence, 24 h; actives 2.8% (n = 320,000); AID 485297; Potency, µM (highest dose often 9.22 µM), for the others: top-dose activation, negative = inhibition, usual class: activators; note: % of control where 0% means no effect; nearly all actives have a fitted effect of over 60% in size
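Luciferase signal after 10 min detection reagent at ambient indicates Rab9 promoter upregulation; stably transfected Huh7 cells were treated 24 h with compound in DMSO at 37 °C, 5% CO2.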
SMN2 splice up = SMN2 splice variant enhancement | HEK293 SMN2-luciferase splicing reporter, luminescence, 30-36 h | Potency, µM (titrated, usually from 46.1 µM), without a hit: at the highest dose activity change, positive = activation, hits mostly activators | actives 2.8% (n = 210,000) | AID 1458; note: % of control where 0% means no effect; nearly all actives have a fitted effect of over 55% in size
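HEK293 cells carry an SMN2 […]–luciferase reporter in which exon 7 inclusion puts luciferase in frame. Cells were plated 10-12 h before compound addition, then incubated 30-36 h at 37C. ONE-Glo luminescence was read; sodium butyrate at 4.5 mM final served as control.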
ELG1 genotoxic = induces genotoxicity in HEK293T cells with luciferase-tagged ELG1. Potency, µM (doses to about 46 µM), for inactives: at the top dose activity change, positive = activation, usual class: activators. actives 1.3% (n = 330,000). HEK293T ELG1-luciferase reporter, luminescence, 16 h; note: % of control where 0% means no effect; nearly all actives have a fitted effect of over 60% in size
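Reporter readout depends on ELG1 protein level, which increases with genetic stress. After 16 hr compound exposure at 37 °C, luciferase activity was quantified using ONE-Glo.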
FLuc counter = firefly luciferase modulation, counter-screen for miR-21 project; purified FLuc, Km substrates, luminescence inhibition; Potency, µM (top dose mostly 57.5 µM), inactives show top-dose activity change, negative = inhibition, actives largely listed as inhibitors; actives 6.9% (n = 360,000); AID 588342;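 note: plate controls were vehicle for no effect and reference inhibitor for full effect; nearly all actives have a fitted effect of over 55% in size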
Target sequence (P08659 whole entry, looked up): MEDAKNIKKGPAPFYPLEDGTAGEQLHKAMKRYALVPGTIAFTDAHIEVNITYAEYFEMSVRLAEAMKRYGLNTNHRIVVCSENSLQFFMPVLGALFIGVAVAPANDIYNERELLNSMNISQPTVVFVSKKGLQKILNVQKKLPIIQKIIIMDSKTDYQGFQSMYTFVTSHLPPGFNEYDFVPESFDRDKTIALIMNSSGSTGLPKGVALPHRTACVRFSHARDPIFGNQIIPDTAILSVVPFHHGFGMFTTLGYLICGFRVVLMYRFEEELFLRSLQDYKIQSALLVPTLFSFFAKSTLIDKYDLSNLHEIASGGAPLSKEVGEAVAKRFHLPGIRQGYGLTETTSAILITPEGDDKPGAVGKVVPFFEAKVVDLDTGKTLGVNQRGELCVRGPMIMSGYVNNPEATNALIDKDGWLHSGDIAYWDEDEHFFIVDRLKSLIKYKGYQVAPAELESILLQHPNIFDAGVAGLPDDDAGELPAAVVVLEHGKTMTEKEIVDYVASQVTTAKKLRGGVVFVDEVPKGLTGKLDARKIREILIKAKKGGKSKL
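Biochemical qHTS of compounds, final roughly 60 µM downward over six points, against 10 nM purified firefly luciferase using Km concentrations of substrates (10 uM D-luciferin, 10 uM ATP) in Tris acetate pH 7.5 buffer; luminescence output.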
NPC1 promoter act = NPC1 promoter activation; Huh7 NPC1 promoter luciferase reporter, 24 h; Potency, µM (doses to about 9.22 µM), inactives show at the top dose activation, actives largely listed as activators; actives 2.4% (n = 320,000); note: % of control where 0% means no effect; nearly all actives have a fitted effect of over 60% in size
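Cells: Huh7 expressing luciferase under the NPC1 promoter, 1500/well. Seeded 2 h, compound added, incubated 24 h at 37 °C. Luciferase reagent, 10 min ambient, then luminescence.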
Starred values were filed as active, the others as inactive; ? = inconclusive; · = no result shown; [ ] = remark or other dose. Hits are enriched below; roughly 7.5% of the tested compounds scored in any of these assays. Calls come from the whole dose curve; as a rule, active = well fitted curve in the direction sought with a large enough effect; inconclusive = small, poorly fitted or top-dose-only effect, or another doubt; inactive = no such curve, though single readings can be large; an effect the other way counts as inactive or inconclusive. Potency is the fitted concentration of half-maximal effect.

SMILES	Rab9 prom act	SMN2 splice up	ELG1 genotoxic	FLuc counter	NPC1 promoter act
Cc1cc(N2CCOCC2)nc2ccc(NC(=O)CCC(=O)N3CCC(C)CC3)cc12	4.5µM*	·	7%	12µM*	?
Cc1cc(NS(=O)(=O)c2ccc(NC(=O)c3cnc4scc(C)n4c3=O)cc2)nc(C)n1	-2%	13%	8%	-2%	0%
O=C(c1ccc(Cl)s1)N1CCc2ccccc21	2.5µM*	22µM*	6.5µM*	3.8µM*	?
CCCCCCOc1ccc(-c2nc3ccc(Br)cc3c(=O)o2)cc1	·	-7%	·	-11%	·
O=C1NC2(CCCCC2)C(=O)N1/N=C/c1ccccc1Br	?	?	?	?	11%
O=C(NCCSCc1ccco1)Nc1ccccc1	24%	·	12%	17µM*	26%
CCOC(=O)Cc1csc(NC(=O)c2cc(=O)c3ccccc3o2)n1	13%	5%	-3%	17µM*	-2%
O=C(CC(=O)c1ccccc1)Nc1cccnc1	-1%	4%	6%	?	23%
COc1cc(C)ccc1OCC(=O)NC1CCCCCC1	?	·	?	17µM*	?
c1ccc(N2CCN(c3ncnc4c3oc3ccccc34)CC2)cc1	-1%	-17%	-23%	-10%	3%
Cc1cccc(Oc2ccc(NC(=O)C3CC=CCC3C(=O)O)cc2)c1 (stereo not given)	2%	-9%	-6%	?	-3%
O=C(O)/C=C/C(=O)Nc1ccccc1C(=O)OCC(=O)c1ccc2c(c1)OCCO2	15%	-1%	12%	0.19µM*	2%
Cc1cc2nc(-c3ccccc3)cc(=O)n2[nH]1	?	·	11%	6.7µM*	?
Cc1ccccc1NC(=O)CSc1nc2ccccc2o1	?	7%	4.1µM*	3%	?
Cc1ccc(N=C2NC(=O)/C(=C/c3cccn3C)S2)cc1C	?	·	8%	?	25%
COc1cccc(NC(=O)CSc2nnc(COc3ccc4c(c3)CCCC4)o2)c1	1%	1%	-1%	21µM*	12%
COc1ccc(-n2c(C)cc(=O)c3c2CC(C)(C)CC3=O)cc1	1%	-12%	2%	6%	0%
COc1ccccc1C(=O)NCc1ccc(-c2nc3ccccc3s2)cc1	?	-12%[1.84 µM]	18%	6µM*	28%
Cc1cc(NC(=O)NCc2ccccc2)c(=O)n(Cc2ccc(F)cc2)c1	5%	·	3%	1.7µM*	-3%
COc1ccc(-c2cc(C(F)(F)F)n3nc(C(=O)NCC45CC6CC(CC(C6)C4)C5)cc3n2)cc1	·	-3%	·	-10%	·
Cc1ccc(C2(C)NC(=O)N(CC(=O)Nc3cccnc3Cl)C2=O)cc1 (stereo not given)	16%	-8%	19%	2%	1%
Cc1ccc(/C=N/c2sc3c(c2C#N)CCC3)s1	?	7.1µM*	?	0.67µM*	?
CC(=O)Nc1c(C)ccc(CNC(=O)COc2ccc(F)cc2)c1C	-1%	5%	0%	-2%	-3%
CCOC(=O)CCCCNC(=O)Nc1ccccc1	-2%	6%	16%	6%	0%
CC(C)/C=C1\CCc2c([nH]c3ccccc23)C1=O	?	·	-14%	?	12%
SMILES	Rab9 prom act	SMN2 splice up	ELG1 genotoxic	FLuc counter	NPC1 promoter act
CC(Oc1ccc(Cl)cc1Cl)c1nc(-c2ccc(NC(=O)c3ccccn3)cc2)no1 (stereo not given)	?	?	?	9.5µM*	2.8µM*
O=C(Nc1cccc(-c2cnc3ccccc3n2)c1)c1ccc(Cl)cc1	12%	7%	8%	-10%	6%
Cc1ccc(NC(=O)[C@H](Cc2ccccc2)N2Cc3ccccc3C2=O)cc1	·	-3%	·	2%	·
Cc1cc(C)nc(N/N=C/c2ccc(Cl)cc2)n1	5%	·	-16%	?	22%
c1ccc(SCc2cc(-c3ccccc3)no2)cc1	2.5µM*	247%	?	8.5µM*	3.5µM*
COc1ccccc1CCc1nnc(CCC(=O)NCC2CCCO2)o1 (stereo not given)	0%	·	4%	-2%	1%
COC(=O)Cc1ccc2sc(-c3ccccc3)nc2c1	2.5µM*	1.6µM*	2.6µM*	0.67µM*	1.6µM*
Cc1c(C(N)=O)sc2nc(-c3ccccc3)cn12	?	30%	?	19µM*	?
Cc1cc(C)c(NC(=O)C(C)OC(=O)c2cc(Br)c(Br)s2)c(C)c1 (stereo not given)	-1%	0%	9%	1%	-1%
Cc1ccc(CN2C(=O)CSC2c2cccnc2)cc1 (stereo not given)	-1%	·	?	0%	-1%
